# Shown are actives, neighbours in structure and some others; about 3% of the full set was active somewhere.
# Coupling enz: inhibits coupling enzyme system, counter-screen for aldolase hits. coupling enzyme system counterscreen, AmpLite Red fluorescence. activity change, negative = inhibition, % at 58.2 µM, hits read low. 290,000 tested, 0.67% active; in the data active = activity change below about -30%; note: % is set by controls: 0 for no effect and ±100 for the full control effect
#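 Coupling enzymes only (glyceraldehyde-3-phosphate) + compound, at 57.5 uM final, 10 min RT; add substrate/coupling/AmpLite Red mix, 20 min RT; fluorescence ex 525/em 598 nm. Actives flag coupling-system interference.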
# JMJD2E inh: blocks human JMJD2E demethylase activity; B2RXH2; JMJD2E catalytic domain, FDH-coupled NADH fluorescence (FDH is formaldehyde dehydrogenase); Potency, µM (top dose mostly 57.1 µM), for inactives: at the top dose activity change, negative = inhibition, hits mostly inhibitors; 230,000 tested, 1.6% active; active = well fitted inhibition curve with a large enough effect, not every such curve was filed as active; inconclusive = small, poorly fitted or top-dose-only effect, or another doubt; inactive = no such curve, though single readings can be large or run the other way;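 note: potency is the fitted concentration of half-maximal effect; 0% = wells with enzyme and -100% = buffer wells without enzyme; nearly all actives have a fitted effect of over 50% in size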
# Target sequence (B2RXH2 1-337 limits assumed): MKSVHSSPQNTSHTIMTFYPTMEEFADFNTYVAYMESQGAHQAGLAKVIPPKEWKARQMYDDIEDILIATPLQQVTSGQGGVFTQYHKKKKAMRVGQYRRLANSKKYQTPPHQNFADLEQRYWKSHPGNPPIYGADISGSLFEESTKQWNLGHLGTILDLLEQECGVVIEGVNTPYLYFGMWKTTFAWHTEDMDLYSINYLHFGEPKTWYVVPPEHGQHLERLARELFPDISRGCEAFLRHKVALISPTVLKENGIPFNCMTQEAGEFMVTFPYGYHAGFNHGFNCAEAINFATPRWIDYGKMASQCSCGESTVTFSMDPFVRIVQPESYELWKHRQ
# Tau FP inhib: inhibitors of human tau fibril formation; P10636; K18 P301L tau heparin fibrillization, Alexa594 FP, 6 h; Potency, µM (series often up to 57.7 µM), for the others: top-dose activity, negative = inhibition, actives largely listed as inhibitors; 280,000 tested, 0.39% active; AID 1468; note: potency is the fitted concentration of half-maximal effect; % is set by controls: 0 for no effect and ±100 for the full control effect; nearly all actives have a fitted effect of over 55% in size
# Target sequence (P10636 561-689 P618L limits assumed): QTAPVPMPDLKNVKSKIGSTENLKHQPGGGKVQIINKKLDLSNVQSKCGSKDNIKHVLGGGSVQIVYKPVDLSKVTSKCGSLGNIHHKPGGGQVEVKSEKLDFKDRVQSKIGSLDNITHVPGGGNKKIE
#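 Human tau K18 […] P301L fragment, 15 uM unlabeled plus 0.24 uM Alexa 594-labeled tau (final), with compound and 20 uM heparin in 100 mM sodium acetate pH 7; 6 hr at 37 C, then Alexa 594 FP read.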
# Tau fluor counter: counter-screen for tau fibril formation inhibitors; Potency, µM (series often up to 57.7 µM), for the others: at the highest dose activity change, negative = decrease; tau K18 P301L Alexa594 fluorescence, heparin fibrillization; 280,000 tested, 0.93% active; AID 1463; note: potency is the fitted concentration of half-maximal effect; % is set by controls: 0 for no effect and ±100 for the full control effect; nearly all actives have a fitted effect of over 55% in size
#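 Human tau K18 P301L (15 uM unlabeled, 0.24 uM Alexa 594-labeled) in 100 mM sodium acetate pH 7 with 20 uM heparin, 6 hr at 37 C. ThT 30 uM added, 1 hr ambient; Alexa 594 FP and total fluorescence read at 555/632 nm.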
# Tau ThT inhib: tau fibrillization inhibition (ThT binding) | 270,000 tested, 2.1% active | recombinant tau K18 P301L, heparin-induced fibrillization, ThT fluorescence | P10636 | Potency, µM (series often up to 57.4 µM), without a hit: top-dose activity, negative = inhibition, actives largely listed as inhibitors; note: potency is the fitted concentration of half-maximal effect; % is set by controls: 0 for no effect and ±100 for the full control effect; nearly all actives have a fitted effect of over 55% in size
#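 Heparin-induced fibrillization of the P301L-mutant K18 repeat-domain fragment of human tau was followed by ThT binding in quantitative high-throughput format.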
# Tau TEM fibril: Inhibits tau K18 fibrillization by TEM grading; shares compounds with Tau ThT inhib; recombinant tau K18 P301L fibrillization, TEM grading; stronger effect = higher value; fibril grade (0 = clumped fibrils, 4 = only tiny pieces) (test concentration not listed); 45 tested, 70% active; AID 1719;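 active = compounds whose electron micrographs showed tau fibrils broken into shorter filaments or fragments, graded high on fibril breakup; inconclusive = micrographs gave an unclear fibril picture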
# tau fibril sed: inhibitors of human tau fibrillization, sedimentation test. 110 tested, 50% active. recombinant tau K18 P301L (four-repeat tau fragment), sedimentation SDS-PAGE densitometry. inhibition, % at 100 µM. AID 1720. shares compounds with Tau ThT inhib; in the data active = inhibition above about 40%; inconclusive = no clear call, values can overlap the other calls; inactive = below about 18%
# An asterisk follows results filed as active; ? = inconclusive; · = not tested or not shown; [ ] = dose if it differs, or a comment. Unless noted, calls come from the whole dose curve; as a rule, active = well fitted curve in the direction sought with a large enough effect; inconclusive = small, poorly fitted or top-dose-only effect, or another doubt; inactive = no such curve, though single readings can be large; an effect the other way counts as inactive or inconclusive.
SMILES,Coupling enz,JMJD2E inh,Tau FP inhib,Tau fluor counter,Tau ThT inhib,tau fibril sed,others
COc1cc(C(=O)ON=C2C=C(C)C(=O)C(C)=C2)cc(OC)c1OC,-26,-4%,-1%,-1%,?,·,
CCOC(=O)c1nn(-c2ccccc2)c(=O)c2c(NC(=O)c3ccccc3)scc12,·,·,·,·,·,2,
Cc1ccc(NCc2cc3cc4c(cc3n(CC(=O)Nc3ccc(C)cc3)c2=O)OCCO4)cc1,·,·,14%,?,-3%,9,
COc1ccc(C(C)=O)cc1CSc1nc(Nc2ccc(F)c(F)c2)c2ccccc2n1,·,·,1%,-14%,8%,·,
CCOC(=O)c1ccc(NC(=O)CC2Nc3cc(C)c(C)cc3NC2=O)cc1 (stereo unspecified),·,·,9%,14µM*[quencher],?,·,
Cc1ccc(O)c(CP(=O)(c2ccccc2)c2ccccc2)c1,-4,3%,11%,9%,-7%,·,
CCCCCCCCCCCCCCCC(=O)NCC(=O)O,3,5%,5%,-1%,-4%,·,
CCCN1C(=O)/C(=C\C=C2/C=CN(CC)c3ccccc32)SC1=S,-4,-6%,16%,-7%,-9%,·,
CCOC(=O)c1nn(-c2ccc(C)c(C)c2)c(=O)c2c(N)scc12,-49*,3%,-5%,-15%,-10%,?,
Cc1ccc(C2=NNC(=Nc3ccc(F)cc3)SC2)cc1,-1,-1%,-21%,?,16µM*,?,Tau TEM fibril=3*
CCOC(=O)NC(=O)COC(=O)c1ccc(O)cc1,0,-3%,1%,3%,-2%,·,
CCOC(=O)c1nn(-c2cccc(C(F)(F)F)c2)c(=O)c2c(N)scc12,·,·,·,·,·,41*,
COc1ccc(CNC(=O)Cn2nc(C)n3cccc3c2=O)cc1,0,·,?,-15%,17%,5,
CCOc1ccc2c(c1)c(=O)c(S(=O)(=O)c1ccc(Cl)cc1)cn2Cc1ccccc1C,·,·,?,0%,5%,·,
C/C(=N\Nc1ccc2nncn2n1)c1ccccn1,1,10µM*,-2%,0%,-4%,·,
CCCS(=O)(=O)c1c(S(=O)(=O)CCC)c2c(N)cccn2c1C(=O)c1ccc(Br)cc1,-18,-3%,3%,?,?,·,
COc1cc(OC)c(NS(=O)(=O)c2c(C(=O)N3CCCCCC3)c(C)n(C)c2C)cc1Cl,·,·,-3%,-5%,-2%,·,
Nc1ccc2c(c1)C(=O)C(=O)c1ccccc1-2,0,0%,4%,-4%,-2%,·,
CCCOc1ccc(C(=O)Nc2cccc(-c3nc4ccccc4[nH]3)c2)cc1,·,·,25µM*,10µM*[quencher],?,·,
COc1cc(OC)c(NC(=O)N2CCc3c([nH]c4ccccc34)C2c2ccccc2F)cc1Cl (stereo unspecified),·,·,1%,?,1%,·,
N[C@H](Cc1ccc(O)c(O)c1)C(=O)O,·,18µM*,?,-8%,16µM*,·,
CN(C(=S)Nc1cccnc1)c1ccc(O)cc1,-33*,?,3.2µM*,?,2µM*,51*,Tau TEM fibril=2*
CC(C)c1ccc(/C=C2\CC/C(=C\C=N\N(C)C)C2=O)cc1,-3,?,?,-19%,3.2µM*,·,
O=C1C(=O)N(C2CCN(S(=O)(=O)c3ccccc3)CC2)CCN1Cc1ccccc1,·,·,-4%,-2%,5%,·,
CCCCCN(CCCCC)C(=O)[C@H](CCC(=O)O)NC(=O)[C@H](Cc1ccc(OP(=O)(O)O)cc1)NC(C)=O,-11,·,·,·,·,·,
SMILES,Coupling enz,JMJD2E inh,Tau FP inhib,Tau fluor counter,Tau ThT inhib,tau fibril sed,others
CN(C)C1C(=O)C(C(N)=O)C(=O)C2(O)C(=O)C3C(=O)c4c(O)ccc(Cl)c4C(O)C3CC12 (stereo unspecified),-7,·,-11%,-24%,?,·,
O=C(CN1c2ccccc2Sc2ccccc21)NNC(=O)Nc1cccc(Cl)c1,4,-7%,?,8.9µM*[quencher],-4%,·,
CCOC(=O)c1nn(-c2ccccc2)c(=O)c2c(N)sc(C)c12,·,·,·,·,·,4,
O=C(NCCCO)Nc1ccc2nc(-c3ccco3)c(-c3ccco3)nc2c1,-43*,?,?,7.1µM*[quencher],?,74*,Tau TEM fibril=4.5*
CCOC(=O)c1nn(-c2ccc(OC)cc2)c(=O)c2c(N)scc12,-53*,?,?,?,8.9µM*,66*,Tau TEM fibril=2*
Cc1cccc(NC(=O)C(=O)NCC(c2cccnc2)N2CCc3ccccc3C2)c1C (stereo unspecified),·,·,-2%,-26%,?,·,
COC(=O)c1nnc(N[C@@H](Cc2c[nH]c3ccccc23)C(=O)OC)nc1C(=O)OC,1,-6%,5%,-4%,2%,·,
COc1ccc(N=Cc2c(O)[nH]c3ccccc23)cc1,-4,-1%,15%,?,?,·,
Cc1ccc(O)c(NC(=O)c2cccc(S(=O)(=O)N3CCCCC3)c2)c1,1,8%,7%,?,?,·,
Cc1ccc(Cl)cc1N1CCN(C(=O)c2ccc3c(c2)N(Cc2ccccc2F)C(=O)c2ccccc2S3(=O)=O)CC1,·,·,-13%,-15%,-7%,·,
CC(C)c1ccc(NS(=O)(=O)c2ccc3[nH]cc(C(=O)NCCc4ccccc4)c(=O)c3c2)cc1,·,·,?,-8%,5%,8,
CC1=NCCN1CCNC(=O)Nc1ccc(F)cc1,1,43%,-4%,3%,0%,·,
C#Cc1ccc2c(c1)C(=O)N(C)Cc1c(C(=O)OCCCOC(=O)c3ncn4c3CN(C)C(=O)c3cc(C#C)ccc3-4)ncn1-2,2,·,·,·,·,·,
CCOC(=O)c1nn(-c2ccc(Cl)c(Cl)c2)c(=O)c2c(N)scc12,·,·,·,·,·,12,
CCC(=O)N1CCc2cc(Br)cc(S(=O)(=O)CCC(=O)NCc3ccccc3)c21,·,·,-4%,-11%,-3%,·,
O=C(Nc1nc(-c2ccccn2)cs1)c1cc(Cl)ccc1[N+](=O)[O-],-10,?,4%,-22%,?,·,
C/C(=N\NC(=O)c1cc(-c2cccnc2)nc2ccccc12)c1ccc(O)cc1O,0,1%,20%,?,7.9µM*,·,
N#Cc1ccc(-c2ccco2)nc1SCC(=O)c1ccc(Cl)cc1,1,?,-4%,?,5µM*,·,
O=c1[nH][nH]c(-c2ccccc2O)c1C(C[N+](=O)[O-])c1cccc(Cl)c1 (stereo unspecified),2,-1%,-14%,?,25µM*,·,
COC(=O)c1c(NC(=O)CCCOc2ccc(C(C)(C)C)cc2)sc2c1C(C(=O)OC)CC2 (stereo unspecified),·,·,?,?,8.9µM*,?,Tau TEM fibril=0

# Source: PubChem (National Center for Advancing Translational Sciences (NCATS))
